A selection: hits, their analogues and other compounds. The true share with any hit is near 8.7%.
JMJD2A Tudor inh: blocks the human JMJD2A Tudor domain. O75164. AlphaScreen JMJD2A-Tudor / H3K4me3 peptide binding. Potency, µM (series often up to 114 µM), without a hit: at the top dose activity change, negative = inhibition, usual class: inhibitors. 4.4% of 390,000 active. AID 504339; note: % is set by controls: 0 for no effect and ±100 for the full control effect; nearly all actives have a fitted effect of over 50% in size
G9a inh: inhibitors of human histone lysine methyltransferase G9a; 8.8% of 350,000 active; AID 504332; G9a H3K9 monomethylation, AlphaScreen, 2 h; Potency, µM (top dose mostly 102 µM), for the others: at the top dose activity, negative = inhibition, hits mostly inhibitors; Q96KQ7; note: % is set by controls: 0 for no effect and ±100 for the full control effect; nearly all actives have a fitted effect of over 75% in size
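Methyltransferase reactions run at room temperature for 2 h (20 nM enzyme, 500 nM biotin-H3K9 peptide, 20 uM SAM) after a 15 min compound preincubation; product detected by AlphaScreen beads and anti-H3K9me1 antibody.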
BAZ2B inh: blocks human BAZ2B; Potency, µM (top dose mostly 114 µM), for the others: at the highest dose activity change, negative = inhibition, most hits filed as inhibitors; Q9UIF8; AID 504333; 4.4% of 360,000 active; AlphaScreen BAZ2B-H3K14Ac peptide displacement; note: % is set by controls: 0 for no effect and ±100 for the full control effect; nearly all actives have a fitted effect of over 60% in size
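In this displacement format the biotinylated H3(5-23) peptide acetylated at Lys14 serves as ligand at 50 nM, with BAZ2B at 50 nM in PBS pH 7.4 containing 0.01% Tween-20. Donor and acceptor beads are 10 ug/mL final.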
Sfp PPTase inh: blocks B. subtilis Sfp PPTase activity. Q9F4F7. Biochemical Sfp PPTase activity, qHTS. Potency, µM, inactives show largest response in the series, negative = inhibition, actives largely listed as inhibitors. 3.5% of 310,000 active;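 note: the enzyme is Sfp with the accession as filed and its product quenches rhodamine fluorescence; 0% = enzyme reaction without inhibitor and -100% = no enzyme wells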
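Reaction rates are the 30-min fluorescence difference (ex 525, em 598 nm) in wells containing 15 nM Sfp, 5 uM rhodamine-CoA and 12.5 uM BHQ-2-YbbR at pH 7.6 with 10 mM MgCl2.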
12-LOX inh: ALOX12 (human) lipoxygenase inhibition; P18054; purified 12hLO, xylenol orange hydroperoxide absorbance; Potency, µM (titrated, usually from 108 µM), without a hit: at the top dose activity change, negative = inhibition, actives largely listed as inhibitors; 1.1% of 580,000 active; note: % is set by controls: 0 for no effect and ±100 for the full control effect
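Purified human 12hLO (150 nM final) in 25 mM Hepes, 0.01% Triton X-100, pH 7.0 was preincubated 15 min at room temperature with compound. Then 40 uM arachidonic acid was added, 30 min. Hydroperoxide was read by Fe-XO absorbance ratio 573/405 nm.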
HP1b binding inh: blocks HP1-beta chromodomain binding to methylated histone tails; AID 540317; P83916; AlphaScreen HP1-beta / biotin-H3K9me3 peptide binding; Potency, µM (series often up to 114 µM), inactives show top-dose activity change, negative = inhibition, hits mostly inhibitors; 0.56% of 390,000 active; note: nearly all actives have a fitted effect of over 70% in size
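HP1-beta protein (50 nM final) preincubated 30 min at room temperature with biotinylated H3(1-18)K9me3 peptide (50 nM) in PBS pH 7.4, 0.01% Tween-20, then compound added for 30 min. AlphaScreen streptavidin donor/nickel chelate acceptor beads (10 ug/mL final), 30 min dark, luminescence read.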
* = called active by the depositor; ? = inconclusive; nt = no result shown; ! = a repeat was not active; [ ] = another dose, or the depositor's remark. Calls come from the whole dose curve; as a rule, active = well fitted curve in the direction sought with a large enough effect; inconclusive = small, poorly fitted or top-dose-only effect, or another doubt; inactive = no such curve, though single readings can be large; an effect the other way counts as inactive or inconclusive. Potency is the fitted concentration of half-maximal effect.

SMILES	JMJD2A Tudor inh	G9a inh	BAZ2B inh	Sfp PPTase inh	12-LOX inh	HP1b binding inh
CCOC(=O)c1c(NS(=O)(=O)c2ccc(Br)cc2)sc2c1CCC2	79.4µM*	nt	nt	nt	0.0%[57.4 µM]	-16.0%
O=C1/C(=C/c2ccc([N+](=O)[O-])cc2)C=C(c2ccccc2)N1c1ccccc1	-25.6%	?	-26.3%	-2.1%	-14.0%	-4.9%
C/C=C/c1ccc(OCC(O)CN2CCCCC2CC)c(OC)c1 (stereo unspecified)	3.55µM*	22.4µM*	56.2µM*	-0.1%	-23.7%	?
O=C(CCS(=O)(=O)c1ccccc1)N(CCCN1CCOCC1)c1nc2ccc(F)cc2s1	-17.9%	22.4µM*	2.9%	nt	-23.1%	36.7%
CCC1=C/C(=C/N(C)c2ccccc2)C(=O)S1	?	25.1µM*	-8.1%	50.1µM*	?	?
N#CC1=C(N)Oc2cc(O)c(Cl)cc2C1c1ccccc1F (stereo unspecified)	-13.4%	50.1µM*	-11.5%	0.5%	?	25.7%
COc1cccc(CN2CCNC(=O)C2CC(=O)NCCn2ccc3ccccc32)c1OC (stereo unspecified)	?	39.8µM*	?	1.2%	3.1%	11.7%
Cc1ccccc1N(C(=O)CCCC(=O)Nc1ccccn1)C(C(=O)NC1CCCC1)c1ccc(O)cc1 (stereo unspecified)	-9.9%	-8.4%	-1.5%	14.0%	-18.8%	18.5%
Cc1ccc(S(=O)(=O)Nc2ccc(NC(=O)CN3CCCCC3)cc2)cc1	-16.2%	?	10.1%	12.0%	130.6%	11.3%
Cc1ccc(N=N/C(=C\O)C(=O)c2ccc(Cl)cc2)cc1	-34.6%[11.4 µM]	25.1µM*	11.2µM*	10.1%	?	?
COc1cc(OC)nc(Oc2ccccc2C=O)n1	-7.6%	nt	nt	nt	0.0%	18.6%
Cc1ccc(C(=O)N2CCC(CCC(=O)NCCc3c[nH]c4ccccc34)CC2)cc1	nt	nt	nt	nt	13.9%	nt
CC(C)CN1C(=O)COC[C@@H]1[C@H](O)c1ccc(NC(=O)c2cccnc2)cc1	nt	nt	nt	nt	8.6%[176 µM]	nt
Cc1cccc(C2CC3(CC(C)(C)NC(=S)N3)Oc3cc(O)ccc32)c1 (stereo unspecified)	-34.3%	?	?	-0.3%	39.8µM*	14.2%
CCCOc1ccc(CCc2n[nH]c(=S)n2-c2ccccc2)cc1	-24.5%	5.62µM*	-33.3%	-10.0%	?	23.9%
O=C(Nc1ccc(-c2nc3cc(NC(=O)c4cccs4)ccc3o2)cc1)c1cccs1	-4.4%	-14.4%[0.0925 µM]	18.5%	12.0%	2.5%	21.0%
Cc1cccc(C(=O)n2c(=S)nc3ccccn32)c1	-16.4%	2.24µM*	1.2%	39.8µM*	nt	-45.4%
NCCS(=O)O	nt	18.9µM*!	nt	-15.8%	-10.9%	nt
Cc1ccc2c(c1)N/C(=C(\C=C(/Cl)[N+](=O)[O-])[N+](=O)[O-])N2	nt	22.4µM*	-26.6%	35.5µM*	nt	nt
O=C(Nc1ccc(F)cc1)c1ccc2c(c1)S(=O)(=O)N=C1CCCCCN12	4.0%	4.2%[12.7 µM]	7.9%	nt	6.8%	39.2%
O=C(Nc1ccc(-c2ccco2)cc1)C1CCCN(Cc2ccc(CO)o2)C1 (stereo unspecified)	?	nt	?	44.7µM*	0.0%	-12.8%
O=C(O)c1cccc(N2C(=O)c3cc([N+](=O)[O-])cc4cc([N+](=O)[O-])cc(c34)C2=O)c1	50.1µM*	nt	56.2µM*	-28.3%	-9.0%	?
CCC(OC)C(=O)N1CCN(c2nc(-c3ccccc3)nc3c2CCC3)CC1 (stereo unspecified)	nt	nt	nt	nt	1.1%	nt
CCc1ccc(C(=O)NNc2cc(Cl)cc(Cl)c2)cc1	-16.2%	nt	-4.2%	4.8%	?	19.7%
CC1(C)CC(=O)C(C(C2=C(O)CC(C)(C)CC2=O)c2cccnc2)C(=O)C1 (stereo unspecified)	-17.2%	50.1µM*	27.5%	4.8%	0.0%	61.3%
COc1cc(CN2CCN(C)C(C(=O)O)C2)c(Cl)cc1OC(C)C (stereo unspecified)	nt	nt	nt	nt	4.0%	nt
CC(=O)/C(=N\Nc1ccc(Cl)cc1)Sc1nnc(-c2ccccc2)n1-c1ccccc1	?	6.31µM*	-4.0%	-12.6%	?	29.0%
Cc1cccc(NC(=O)CNC(=O)c2cc(=O)c3ccccc3o2)c1C	nt	nt	nt	nt	-15.2%	nt
N#C/C(=C\N1CCOCC1)c1ccccc1	-9.9%	38.3%[12.7 µM]	1.0%	8.3%	6.1%	13.6%

High-throughput results: PubChem BioAssay, National Center for Advancing Translational Sciences (NCATS)
